Numbering of substitutions follows the chain as printed.
Assays:
Experiment in all cases: PBM; 200 nM protein, PBS
Settings in all cases: dsDNA, one strand shown
SIX6 [1] = target: T1, SIX6 (Homo sapiens, UniProt O95475 114-200, L167I)
T1 sequence: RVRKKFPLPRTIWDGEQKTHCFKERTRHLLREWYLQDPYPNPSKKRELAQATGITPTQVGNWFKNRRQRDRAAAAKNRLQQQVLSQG

SIX6 [2] = target: T2, SIX6 (Homo sapiens, UniProt O95475 114-200, L143V)
T2 sequence: T1 sequence with L30V, I54L

SIX6 [3] = target: T3, SIX6 (Homo sapiens, UniProt O95475 114-200, H141N)
T3 sequence: T1 sequence with H28N, I54L

SIX6 [4] = target: T4, SIX6 (Homo sapiens, UniProt O95475 114-200, T165P)
T4 sequence: T1 sequence with T52P, I54L

SIX6 [5] = target: T5, SIX6 (Homo sapiens, UniProt O95475 114-200, L167M)
T5 sequence: T1 sequence with I54M

SIX6 [6] = target: T6, SIX6 (Homo sapiens, UniProt O95475 114-200, L143M)
T6 sequence: T1 sequence with L30M, I54L

SIX6 [7] = target: T7, SIX6 (Homo sapiens, UniProt O95475 114-200, L143I)
T7 sequence: T1 sequence with L30I, I54L

SIX6 [8] = target: T8, SIX6 (Homo sapiens, UniProt O95475 114-200, T165G)
T8 sequence: T1 sequence with T52G, I54L

SIX6 [9] = target: T9, SIX6 (Homo sapiens, UniProt O95475 114-200, T139Q)
T9 sequence: T1 sequence with T26Q, I54L

SIX6 [10] = target: T10, SIX6 (Homo sapiens, UniProt O95475 114-200, T165A)
T10 sequence: T1 sequence with T52A, I54L

SIX6 [11] = target: T11, SIX6 (Homo sapiens, UniProt O95475 114-200, L167V)
T11 sequence: T1 sequence with I54V

SIX6 [12] = target: T12, SIX6 (Homo sapiens, UniProt O95475 114-200)
T12 sequence: T1 sequence with I54L

SIX6 [13] = target: T13, SIX6 (Homo sapiens, UniProt O95475 114-200, T165I)
T13 sequence: T1 sequence with T52I, I54L

Row | Sequence | binding signal (SIX6 [1]) | binding signal (SIX6 [2]) | binding signal (SIX6 [3]) | binding signal (SIX6 [4]) | binding signal (SIX6 [5]) | binding signal (SIX6 [6]) | binding signal (SIX6 [7]) | binding signal (SIX6 [8]) | binding signal (SIX6 [9]) | binding signal (SIX6 [10]) | binding signal (SIX6 [11]) | binding signal (SIX6 [12]) | binding signal (SIX6 [13])
1 | TGTATCAA | 11.2 upbm affinity estimate (log intensity, higher = more binding, comparable within an allelic series) | 10.4 upbm affinity estimate (log intensity, higher = more binding, comparable within an allelic series) | 11.2 upbm affinity estimate (log intensity, higher = more binding, comparable within an allelic series) | 9.94 upbm affinity estimate (log intensity, higher = more binding, comparable within an allelic series) | 10.7 upbm affinity estimate (log intensity, higher = more binding, comparable within an allelic series) | 11 upbm affinity estimate (log intensity, higher = more binding, comparable within an allelic series) | 10.4 upbm affinity estimate (log intensity, higher = more binding, comparable within an allelic series) | 11.3 upbm affinity estimate (log intensity, higher = more binding, comparable within an allelic series) | 11.2 upbm affinity estimate (log intensity, higher = more binding, comparable within an allelic series) | 11.3 upbm affinity estimate (log intensity, higher = more binding, comparable within an allelic series) | 11 upbm affinity estimate (log intensity, higher = more binding, comparable within an allelic series) | 11.1 upbm affinity estimate (log intensity, higher = more binding, comparable within an allelic series) | 11.1 upbm affinity estimate (log intensity, higher = more binding, comparable within an allelic series)
2 | AGCGGGCC | 9.04 upbm affinity estimate (log intensity, higher = more binding, comparable within an allelic series) | 8.92 upbm affinity estimate (log intensity, higher = more binding, comparable within an allelic series) | 8.88 upbm affinity estimate (log intensity, higher = more binding, comparable within an allelic series) | 8.96 upbm affinity estimate (log intensity, higher = more binding, comparable within an allelic series) | 8.96 upbm affinity estimate (log intensity, higher = more binding, comparable within an allelic series) | 8.83 upbm affinity estimate (log intensity, higher = more binding, comparable within an allelic series) | 8.88 upbm affinity estimate (log intensity, higher = more binding, comparable within an allelic series) | 8.84 upbm affinity estimate (log intensity, higher = more binding, comparable within an allelic series) | 9.03 upbm affinity estimate (log intensity, higher = more binding, comparable within an allelic series) | 8.98 upbm affinity estimate (log intensity, higher = more binding, comparable within an allelic series) | 8.99 upbm affinity estimate (log intensity, higher = more binding, comparable within an allelic series) | 8.89 upbm affinity estimate (log intensity, higher = more binding, comparable within an allelic series) | 8.98 upbm affinity estimate (log intensity, higher = more binding, comparable within an allelic series)
3 | ATATCCTA | 10.8 upbm affinity estimate (log intensity, higher = more binding, comparable within an allelic series) | 10.2 upbm affinity estimate (log intensity, higher = more binding, comparable within an allelic series) | 10.8 upbm affinity estimate (log intensity, higher = more binding, comparable within an allelic series) | 9.8 upbm affinity estimate (log intensity, higher = more binding, comparable within an allelic series) | 10.6 upbm affinity estimate (log intensity, higher = more binding, comparable within an allelic series) | 10.7 upbm affinity estimate (log intensity, higher = more binding, comparable within an allelic series) | 10.2 upbm affinity estimate (log intensity, higher = more binding, comparable within an allelic series) | 10.8 upbm affinity estimate (log intensity, higher = more binding, comparable within an allelic series) | 10.9 upbm affinity estimate (log intensity, higher = more binding, comparable within an allelic series) | 10.7 upbm affinity estimate (log intensity, higher = more binding, comparable within an allelic series) | 10.6 upbm affinity estimate (log intensity, higher = more binding, comparable within an allelic series) | 10.7 upbm affinity estimate (log intensity, higher = more binding, comparable within an allelic series) | 10.7 upbm affinity estimate (log intensity, higher = more binding, comparable within an allelic series)
4 | GATACCTA | 11.1 upbm affinity estimate (log intensity, higher = more binding, comparable within an allelic series) | 10.3 upbm affinity estimate (log intensity, higher = more binding, comparable within an allelic series) | 11.1 upbm affinity estimate (log intensity, higher = more binding, comparable within an allelic series) | 9.79 upbm affinity estimate (log intensity, higher = more binding, comparable within an allelic series) | 10.6 upbm affinity estimate (log intensity, higher = more binding, comparable within an allelic series) | 11.1 upbm affinity estimate (log intensity, higher = more binding, comparable within an allelic series) | 10.4 upbm affinity estimate (log intensity, higher = more binding, comparable within an allelic series) | 11.2 upbm affinity estimate (log intensity, higher = more binding, comparable within an allelic series) | 11.2 upbm affinity estimate (log intensity, higher = more binding, comparable within an allelic series) | 11.1 upbm affinity estimate (log intensity, higher = more binding, comparable within an allelic series) | 10.9 upbm affinity estimate (log intensity, higher = more binding, comparable within an allelic series) | 11 upbm affinity estimate (log intensity, higher = more binding, comparable within an allelic series) | 10.9 upbm affinity estimate (log intensity, higher = more binding, comparable within an allelic series)
5 | ATCGATAC | 11.2 upbm affinity estimate (log intensity, higher = more binding, comparable within an allelic series) | 10.5 upbm affinity estimate (log intensity, higher = more binding, comparable within an allelic series) | 11.2 upbm affinity estimate (log intensity, higher = more binding, comparable within an allelic series) | 9.79 upbm affinity estimate (log intensity, higher = more binding, comparable within an allelic series) | 10.6 upbm affinity estimate (log intensity, higher = more binding, comparable within an allelic series) | 10.9 upbm affinity estimate (log intensity, higher = more binding, comparable within an allelic series) | 10.3 upbm affinity estimate (log intensity, higher = more binding, comparable within an allelic series) | 11.2 upbm affinity estimate (log intensity, higher = more binding, comparable within an allelic series) | 11.3 upbm affinity estimate (log intensity, higher = more binding, comparable within an allelic series) | 11.1 upbm affinity estimate (log intensity, higher = more binding, comparable within an allelic series) | 11 upbm affinity estimate (log intensity, higher = more binding, comparable within an allelic series) | 11 upbm affinity estimate (log intensity, higher = more binding, comparable within an allelic series) | 11 upbm affinity estimate (log intensity, higher = more binding, comparable within an allelic series)

From article PMC11006913
